Anesthetic bind: binds horse apoferritin like a general anesthetic | apoferritin/1-aminoanthracene competitive binding, fluorescence | P02791 | 0.074% of 350,000 active | AID 485281 | Potency, µM (doses to about 77.5 µM), inactives show at the highest dose activity change, negative = displacement, most hits filed as inhibitors; also: potency is read from the fitted curve at half-maximal effect; % is scaled to controls: 0 for no effect and ±100 for the full control effect; nearly all actives have a fitted effect of over 20% in size
Target sequence (P02791 2-175 limits assumed): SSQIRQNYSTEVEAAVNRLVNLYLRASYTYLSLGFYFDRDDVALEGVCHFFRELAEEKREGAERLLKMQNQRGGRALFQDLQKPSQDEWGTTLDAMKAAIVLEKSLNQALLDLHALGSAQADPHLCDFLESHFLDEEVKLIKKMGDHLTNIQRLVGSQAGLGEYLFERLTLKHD
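Apoferritin-based anesthetic binding model; compound displacement of fluorescent 1-AMA measured as endpoint fluorescence after 10 minutes at room temperature, scaled to free-ligand and complex controls.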
ClpP mod: qHTS Assay for Activators of ClpP; purified B. subtilis ClpP, FRET peptide cleavage, 20 min; 1.9% of 340,000 active; ATP-dependent Clp protease proteolytic subunit (Bacillus subtilis (strain 168)), P80244; Potency, µM (top dose mostly 57.5 µM), inactives show at the highest dose activity change, negative = active; active = well fitted falling curve with a large enough effect; inconclusive = small, poorly fitted or top-dose-only effect; inactive = no such curve, though single readings can be large or run the other way; also: potency is read from the fitted curve at half-maximal effect; the source files actives as falling curves though it sought activators and does not explain the sign; nearly all actives have a fitted effect of over 65% in size
Target sequence (P80244 whole entry, looked up): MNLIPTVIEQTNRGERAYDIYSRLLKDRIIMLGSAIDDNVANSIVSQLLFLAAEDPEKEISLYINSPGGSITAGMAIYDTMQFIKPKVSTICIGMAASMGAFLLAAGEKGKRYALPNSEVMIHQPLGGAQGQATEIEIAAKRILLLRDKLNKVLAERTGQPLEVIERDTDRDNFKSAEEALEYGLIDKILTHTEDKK
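Purified B. subtilis ClpP, 10 microg/mL final in Tris/HCl pH8 with KCl, BSA, glycerol and Tween-20, cleaved an Abz/nitrotyrosine-quenched decapeptide. Fluorescence (ex 320, em 430) was read at 0 and 20 min at room temperature. Delta was normalized to 5.8 microM ADEP and DMSO/no-enzyme controls.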
Glioma ERSR ind: inducers of ER stress response in human glioma cells. Potency, µM, without a hit: at the top dose activation, actives largely listed as activators. 0.02% of 420,000 active. AID 602332. U87-MG GRP78 promoter luciferase reporter, 16 h; also: potency is read from the fitted curve at half-maximal effect; series mostly up to about 76 µM; % of control where 0% means no effect; nearly all actives have a fitted effect of over 35% in size
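Stably transfected U87-MG glioma cells carrying a GRP78-based luciferase sensor; 16 h compound incubation. Luminescence end-point read 10 min after Bright-Glo addition at room temperature.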
N370S GC mod: N370S glucocerebrosidase modulation, Gaucher chaperone candidate. P04062. N370S GC spleen homogenate, 4MU-glucoside fluorescence. Potency, µM (series often up to 59.4 µM), for the others: at the highest dose activity change, negative = inhibition, hits mostly inhibitors. 0.092% of 330,000 active. AID 2101;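 also: potency is read from the fitted curve at half-maximal effect; 0% = full enzyme activity and -100% = no enzyme basal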
CBFb RUNX1 block: inhibitors of human CBF-beta and RUNX1 interaction; Q01196+Q13951; AlphaScreen CBFb-His/RUNX1-biotin binding, biochemical; Potency, µM (series often up to 59.8 µM), without a hit: top-dose activity, negative = inhibition, actives largely listed as inhibitors; 230,000 tested, under 10 active; AID 1477; also: % of control where 0% means no effect
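AlphaScreen binding: CBFb-His and RUNX1-biotin (30 nM each) preincubated 20 min, compound added for 15 min, then nickel and streptavidin beads for 90 min, all at room temperature. Disruption of the interaction by any mechanism counts as activity.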
a7 integrin act: integrin-mediated muscular dystrophy alleviation activation; alpha7betagal myoblasts, beta-gal FDG fluorescence, 48 h; Potency, µM (highest dose often 38.3 µM), for the others: at the highest dose activation, actives largely listed as activators; 0.064% of 350,000 active;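 also: potency is read from the fitted curve at half-maximal effect; 100% = response of the positive control SU9516; nearly all actives have a fitted effect of over 60% in size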
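alpha7betagal+/- myoblasts (passage 13, 250/well) treated 48 h at 37C with compounds at 1:260 dilution of DMSO stock. Lysed, then beta-galactosidase activity read as FDG fluorescence (ex 480/em 540) after 30 min, with pre-read for autofluorescence.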
* hit, by the source's call; ? = inconclusive; . = no result shown; ! = a repeat was not active. This excerpt belongs to a sample that is enriched for hits. Unless noted, calls follow the shape of the dose curve; as a rule, active = well fitted curve in the direction sought with a large enough effect; inconclusive = small, poorly fitted or top-dose-only effect, or another doubt; inactive = no such curve, though single readings can be large; an effect the other way counts as inactive or inconclusive.

SMILES | Anesthetic bind | ClpP mod | Glioma ERSR ind | N370S GC mod | CBFb RUNX1 block | a7 integrin act
COc1ccc(-c2cc3nc(C)cc(N4CC(C)CC(C)C4)n3n2)cc1 (stereo not drawn) | -9% | 40µM* | 3% | 11% | 1% | 2%
CCc1c(C)c2ccc(OCC(=O)N(C)C)c(C)c2oc1=O | -13% | 40% | -1% | 13% | 4% | -5%
CN(N=O)c1ccc(/C=C2\C=Cc3ccccc32)cc1 | . | 0% | 7% | . | . | .
CCN1CCN(CCC(=O)Nc2cc(OC)cc(OC)c2)CC1 | -7% | 28µM* | -6% | 4% | . | -9%
COc1ccc(-c2nc3ccc(NC(C)=O)cc3c(=O)n2Cc2cccc(Cl)c2)cc1COc1ccc(NC(C)=O)cc1 | . | -24% | . | . | . | .
CC(NC(=O)c1cccnc1)c1nnc2n1CCN(Cc1ccc(-c3ccccc3)cc1)CC2 (stereo not drawn) | . | . | -6% | . | . | .
COc1ccc(N(C(=O)c2ccccc2)S(=O)(=O)c2cccs2)cc1 | -12% | . | 32µM* | 17% | 10% | 11%
N=C1CCCN1CC(=O)c1ccc(Cl)cc1 | -7% | 2% | 2% | -3% | 0% | 22%
CCN(CC)C(=O)c1cc2c(=O)n3cccc(C)c3nc2n1C | 121% | 32µM* | -3% | 6% | 8% | -24%
COc1ccc(-c2nc(C#N)c(NCc3ccccc3Cl)o2)cc1 | -9% | 35µM* | -6% | 7% | 10% | -10%
O=C(c1c[nH]c2ccc(S(=O)(=O)N3CCC4(CC3)OCCO4)cc2c1=O)N1CCOCC1 | -6% | 16µM* | -3% | 3% | 1% | 7%
OC1(c2ccc3c(c2)CN(Cc2ccccn2)CCO3)CCN(c2ccccc2F)CC1 | . | . | -3% | . | . | .
CC1=CC(C)(C)Nc2ccccc21 | ? | 28µM*! | -3% | -25% | -7% | -35%
CCOC(=O)c1cc2c(ccn2-c2ccc(F)cc2)n1CC(=O)N1CCN(C(=O)c2ccco2)CC1 | -9% | 32µM* | -6% | -1% | 1% | -29%
OCCN1CCN(Cc2ccc3c(c2)CN(Cc2cnc(-c4ccccc4)s2)CCO3)CC1 | . | . | -3% | . | . | .
Cc1cc(C)cc(OC(=O)c2cc(-c3ccc(Cl)cc3)on2)c1 | 2% | 1% | 0% | . | . | .
COc1cc2cncnc2cc1OCCCCC(N)=O | . | -24% | . | . | . | .
Nc1ccc2c(c1)C(=O)N(CCCCCC(=O)O)C2 | -3% | 16µM* | -4% | 4% | 2% | 21%
Cc1sc2ccccc2[n+]1C | . | -2% | -4% | . | . | .
CCCCC/C=C/C/C=C/CCCCCCCC(=O)NC(C)c1ccccc1 (stereo not drawn) | . | . | -3% | . | . | .
CCc1c(C)nc2cc(-c3ccc(OC)cc3)[nH]n2c1=O | -13% | 32µM* | 4% | -6% | 4% | 13%
COc1ccc(/C=C/c2ccccn2)cc1 | . | 1% | -3% | . | . | .
CC(=O)Nc1ccc2c(c1)[nH]c(=O)c1ccccc12 | . | 32µM* | 1% | . | . | 2%
CCc1ccc(-c2nc3ccc(Br)cc3c(C(=O)O)c2C)s1 | -1% | 25µM*! | 7% | ? | . | ?
COCCNC(=O)c1c[nH]c2ccc(S(=O)(=O)N3CCOCC3)cc2c1=O | 4% | 4% | -4% | -10% | . | -15%
SMILES | Anesthetic bind | ClpP mod | Glioma ERSR ind | N370S GC mod | CBFb RUNX1 block | a7 integrin act
COC(=O)C1=C(C)NC(C)=C(C(=O)OC)C1C(=O)OCC(=O)c1ccc(Br)cc1 | . | -4% | -4% | . | . | -7%
CCOC(=O)c1cnn(-c2nc3c(C)cccc3s2)c1C(F)(F)F | -22% | 28µM* | 1% | 5% | 15% | -9%
CCOC(=O)c1ccc(Nc2nc(N)c3cc(OC)c(OC)cc3n2)cc1 | -12% | 32µM*! | -6% | -1% | . | -64%
CCCCCCCCCCCCCCCC(=O)OC[C@@H](NC(=O)C(Cl)Cl)[C@H](O)c1ccc([N+](=O)[O-])cc1 | . | . | -2% | . | . | .
CCC1CN(CCNC(=O)c2cc3ccccc3oc2=O)Cc2cc(OC)ccc2O1 (stereo not drawn) | . | . | -2% | . | . | .
COc1cc(=O)n2c(c1C(=O)N(C)Cc1nonc1C)CCN(Cc1cc(F)ccc1F)CC2 | . | . | -6% | . | . | .
COc1c(Br)cc2c(C)c(C(=O)O)oc2c1Br | 2% | 0% | 2% | 11% | 4% | -12%
N#C/C(=C/c1ccccc1Cl)c1nc2ccccc2c(=O)[nH]1 | -4% | -2% | -2% | . | . | .
CN1CCN(c2ncnc3c2[nH]c2ccc(F)cc23)CC1 | 4% | 28µM* | -3% | -16% | 12% | -27%
CCOc1ccc(CCNC(=O)Cn2c(-c3cccs3)cc3ccccc32)cc1OCC | -12% | 8.9µM* | -5% | . | . | .
CCNc1cc(S(=O)(=O)C(F)(F)F)ccc1N | ? | 1% | 1% | -6% | 2% | -15%
COc1ccc(-n2nc3cc(C)c(NC(=O)c4cccnc4)cc3n2)cc1 | -7% | 25µM* | 4% | 0% | 1% | 19%
COc1ccccc1CN1CCC(n2cc(C(=O)N3CCCCC3)nn2)CC1 | . | . | -5% | . | . | .
Cc1ccc(C)c(-n2c(-c3ccc4c(c3)OCO4)n[nH]c2=S)c1 | -23% | 28µM* | 0% | 12% | -1% | -11%
Cc1c(C)n(Cc2ccc(F)cc2)c2ccc(C(=O)NCCN3CCOCC3)cc12 | 3% | -28% | -5% | 14µM* | . | -24%
Cc1cn2cc(CNC(=O)CN3Cc4ccccc4OC(c4ccccc4F)C3)nc2s1 (stereo not drawn) | . | . | 1% | . | . | .
Cc1cccc(-c2nnn3c2nc(NCCc2ccc(S(N)(=O)=O)cc2)c2cc(Cl)ccc23)c1 | 41% | 51% | -1% | . | . | .
COC(=O)c1cnc2c(C(F)(F)F)cccc2c1OC | -1% | 16µM* | -6% | 5% | 9% | 13%
CN(C)C(=O)COc1ccc2ccc(=O)oc2c1 | 0% | 32µM* | -2% | -19% | 5% | 1%
COc1ccc(-c2noc(-c3cccs3)n2)cc1OC | -3% | . | -1% | 4% | 10% | 3%
CC(C)(C)n1ncc2c(=O)n(Cc3cccc(-c4ccccc4)c3)cnc21 | . | . | -2% | . | . | .

Assay outcomes: PubChem BioAssay, National Center for Advancing Translational Sciences (NCATS)
